Measurements: PubChem BioAssay AID602244 (Sanford-Burnham Center for Chemical Genomics, 2012)
Out of some 360,000 compounds screened, about 1,300 (0.36%) were called active. For the sample, actives were picked, then their nearest neighbours and some compounds at random. Values without a mark were called inactive. Cut-off read from the data, not from the text of the source: active = inhibition above about 34% (passing the limit was not always enough); inactive = the rest.

These compounds were tested against C-X-C chemokine receptor type 6 (Homo sapiens) (UniProt O00574) (assay: blockade of CXCL16-induced CXCR6 beta-arrestin recruitment – cell-based, luminescence, CHO-K1 PathHunter, 1536-well, primary screen (AID 602244;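 note: antagonist mode with CXCL16 agonist at 10 nM final; 0% = 10 nM CXCL16 with DMSO and 100% = unstimulated wells without agonist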)). Conditions: at 20 µM, active compounds read high.
C-X-C chemokine receptor type 6 (Homo sapiens), sequence (O00574 whole entry, looked up): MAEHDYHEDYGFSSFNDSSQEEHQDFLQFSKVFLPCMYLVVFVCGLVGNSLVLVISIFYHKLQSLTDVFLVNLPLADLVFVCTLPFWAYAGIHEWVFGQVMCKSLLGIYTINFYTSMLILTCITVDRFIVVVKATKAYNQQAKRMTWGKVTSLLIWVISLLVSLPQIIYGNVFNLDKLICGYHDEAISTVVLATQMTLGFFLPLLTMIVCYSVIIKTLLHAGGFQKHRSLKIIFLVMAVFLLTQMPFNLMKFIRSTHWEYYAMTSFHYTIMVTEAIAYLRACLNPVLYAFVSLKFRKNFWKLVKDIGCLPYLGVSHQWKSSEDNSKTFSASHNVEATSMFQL

Row | Compound | inhibition
1 | Cc1ccc(S(=O)(=O)N2CC[C@H]3[C@@H](C2)C(=O)C[C@@H](c2ccccc2)N3S(=O)(=O)c2ccc(C)cc2)cc1 | -1.4%
2 | O=C(Nc1ccccc1Cl)/C(Cl)=C(\Cl)S(=O)c1ccccc1 (stereo not drawn) | 93.1% (active)
3 | C[C@H]1CN([C@@H](C)CO)C(=O)c2cc(C3=CCCCC3)cnc2O[C@@H]1CN(C)C(=O)Cc1ccccc1 | -0.7%
4 | CCN(CC)Cc1csc2ccc(Br)cc12 | 5.6%
5 | Cc1ccc(-n2[nH]c(C)c(/C=N/N3C(=O)c4cccc5cccc(c45)C3=O)c2=O)cc1 | 48.5% (active)
6 | CCCNC(=O)C1(C)CCN(C(=O)c2cc(F)ccc2C)C1 (stereo not drawn) | 0.9%
7 | COc1ccc(C2NC(=O)C(=O)/C2=C(\O)c2ccc(Cl)cc2)cc1OC (stereo not drawn) | 0.4%
8 | O=C(NCCc1ccccc1)C1CCC(Cn2c(=O)c3ccccc3n(Cc3cccnc3)c2=O)CC1 (stereo not drawn) | -5.3%
9 | O=C1CCCN1C(=O)COc1ccc([N+](=O)[O-])cc1 | -0.7%
10 | O=C(Cn1ncc2c3ccccc3n(Cc3ccccc3)c2c1=O)NCCCN1CCOCC1 | 8.7%
11 | O=[N+]([O-])c1ccccc1N/N=C1\CCc2ccccc21 | 2.8%
12 | CC(NC(=S)NNS(=O)(=O)c1ccc(C(C)(C)C)cc1)c1ccccc1 (stereo not drawn) | -0.6%
13 | CC1CCN(S(=O)(=O)c2ccc3c(ccn3CC(=O)O)c2)CC1 | 7.6%
14 | Cc1ccc(C(=O)CNc2ccc(F)cc2)cc1 | 46.4% (active)
15 | O=C(Nc1ccc(S(=O)(=O)N2CCOCC2)cc1)C1CCN(S(=O)(=O)c2ccc(Cl)cc2)CC1 | 0.6%
16 | CC(C)OC(=O)CN1C(=O)C(=O)c2ccccc21 | 68% (active)
17 | CCOCCCN1C(=O)C2C(C(=O)Nc3ccc(OCC)cc3)C3C=CC2(O3)C1C(=O)NC1CCCCC1 (stereo not drawn) | 74.4% (active)
18 | COc1ccc(NC(=O)c2oc3ccc(S(=O)(=O)N4CCOCC4)cc3c2C)cc1 | -0.9%
19 | CCOC(=O)N1CCC(N2Cc3cccc(C(=O)Nc4ccc(S(=O)(=O)N(CC)CC)cc4)c3C2=O)CC1 | -2.9%
20 | CCCCCOC(=O)c1ccc(N2C(=O)C3C4C=CC(C4)C3C2=O)cc1 (stereo not drawn) | 4.9%
21 | O=C(Nc1ccccc1C(=O)N1CCCCCC1)c1ccccc1Cl | 10.2%
22 | O=C(OCC(=O)N1CCc2ccccc21)C1CCCN1S(=O)(=O)c1ccc(Cl)cc1 (stereo not drawn) | -11.4%
23 | CSCCC(NS(=O)(=O)c1ccc(C)cc1)C(=O)NCCc1c[nH]c2ccccc12 (stereo not drawn) | -6%
24 | COc1ccc(C(O)c2nc(-c3ccc(OC)nc3)cs2)cc1 (stereo not drawn) | -1.3%

Row | Compound | inhibition
25 | CC(CC(=O)Nc1ccc(F)cc1F)S(=O)(=O)c1ccc2c(c1)NC(=O)CO2 (stereo not drawn) | 6.2%
26 | O=C(c1ccc(Cl)c(S(=O)(=O)N2CCCCCC2)c1)N1CCN(c2ccc(O)cc2)CC1 | -20.6%
27 | O=C(OC1CCCCC1=O)c1cccc(S(=O)(=O)NCc2ccccc2)c1 (stereo not drawn) | 7.3%
28 | O=[N+]([O-])c1c(NCCO)cc(Sc2nc3ccccc3s2)c2nonc12 | 94.3% (active)
29 | COC(=O)c1ccc(S(=O)(=O)N2CCC(c3nc4ccccc4o3)CC2)cc1 | 1.2%
30 | CCCNC(=O)c1onc(CSc2ccc(F)cc2)c1C(=O)NC(C)C | 2.3%
31 | CSCCC(NC(=O)COc1ccccc1)C(=O)OCc1ccc(Cl)cc1 (stereo not drawn) | 2.7%
32 | COCCNc1nc(-c2ccccc2)nc2c1oc1ccccc12 | -2.7%
33 | COCCCNC(=S)NNC(=O)C(O)(c1ccccc1)c1ccccc1 | 14.6%
34 | CC(NC(=O)Nc1cccc([N+](=O)[O-])c1)c1ccc2c(c1)OCO2 (stereo not drawn) | 7.9%
35 | CCN1CCN(c2ccc(S(=O)(=O)N3CCCCC3)cc2NC(=O)c2cccc(NC(C)=O)c2)CC1 | 1.9%
36 | CC(C)Cc1cc(C(=O)NCCc2ccccc2)no1 | 1.7%
37 | CC(=O)N1c2ccc(S(=O)(=O)N3CCCC(C(=O)Nc4cccc(F)c4)C3)cc2CC1C (stereo not drawn) | -11.7%
38 | CS(=O)(=O)c1ccc(Cl)c(NC(=O)COC(=O)c2cccc(S(=O)(=O)N3CCCC3)c2)c1 | 8.6%
39 | COc1cc(C(C)=O)ccc1OC(=O)CN1C(=O)c2ccccc2C1=O | 1.2%
40 | Cc1cc(C)c(C)c(S(=O)(=O)N[C@@H](C)C(=O)OC(C)C(=O)NC(N)=O)c1C (stereo partly drawn) | 7%
41 | O=C1/C(=C\c2ccc([N+](=O)[O-])cc2)CS(=O)(=O)C/C1=C/c1ccc([N+](=O)[O-])cc1 | 96.9% (active)
42 | CCCCCCCCCCOC(=O)Cn1c(COc2cccc(OC)c2)[n+](C)c2ccccc21 | 47.7% (active)
43 | Cc1cc(OCCOc2cccc3cccnc23)c(C)cc1Cl | -1.8%
44 | CC(=O)N/C(=C\c1ccc(F)cc1)C(=O)NC(Cc1ccccc1)C(=O)O (stereo not drawn) | 1.6%
45 | NC(=O)C1=C[C@@H](c2ccc3c(c2)OCO3)C[C@@H](OCCCCO)O1 | 1.5%
46 | O=C(c1ccccc1)C(Cn1cncn1)C(Sc1ccccc1)c1ccccc1 (stereo not drawn) | 5.2%
47 | CC(=NNC(=S)N1CCCCCC1)c1ccccn1 | 19.5%
48 | CN(CCCC(=O)Nc1nccs1)S(=O)(=O)c1ccc(Cl)cc1 | 0.8%

Row | Compound | inhibition
49 | O=C(CSc1cccc2cccnc12)N/N=C/c1cccnc1 | 48.3% (active)
50 | Cc1ccc2c(c1)N(CC(=O)NCCc1ccc(Cl)cc1)C(=O)c1cccnc1O2 | -3.1%
51 | CN(O)C(=S)c1ccccc1 | 73.3% (active)
52 | CCC(=O)OCCNc1nc(-c2ccccc2)nc2ccccc12 | 40.8% (active)
53 | Cc1cccc(NC(=O)c2nc(S(=O)(=O)Cc3ccccc3)ncc2Cl)c1 | 64.6% (active)
54 | CN(CCc1ccccc1)C(=O)c1cccc(NC(=O)Cc2ccc([N+](=O)[O-])cc2)c1 | -6.9%
55 | COCCC(=O)N1CCC(Oc2ccc(C(=O)NCc3ccon3)cc2)CC1 | 6.3%
56 | CCO[C@H]1OC(C(=O)N2CCN(Cc3ccccc3)CC2)=C[C@@H](c2cn(C(C)=O)c3ccccc23)[C@@H]1CCCO | -0.6%
57 | NC(=O)C1(Nc2ccc([N+](=O)[O-])cc2)CCCC1 | 1.8%
58 | CCCCc1ccc(S(=O)(=O)NC(=O)C2(C)CCN2C(=O)c2ccccc2)cc1 (stereo not drawn) | 7.2%
59 | COC(=O)c1cc(OC)c(OC)cc1NC(=O)C1CCCO1 (stereo not drawn) | 0.8%
60 | CC1CCN(CCCNC(=O)CN2C(=O)CSc3ccc(S(=O)(=O)N4CCCCC4)cc32)CC1 | 2%
61 | CN1CCC(N(C)S(=O)(=O)c2ccc(NC(=O)c3cccc(C#N)c3)cc2)CC1 | -0.9%
62 | CCc1nc2c(OCCOc3ccccc3)cccn2c1N(C)C(=O)c1ccccc1F | 4.8%
63 | CCCCN(C)CCNC(=O)CSCc1ccc(C)cc1 | 2.3%
64 | CCCc1cc(=O)oc2c(C)c(OC(C)C(=O)NCC(O)c3ccccc3)ccc12 (stereo not drawn) | 2.9%
65 | CCOC(=O)C1CCN(C(=O)c2oc3ccc(S(=O)(=O)N4CCCCCC4)cc3c2C)CC1 | -3.5%
66 | COc1cc(NC(=O)Nc2ccc(C)cc2)cc([N+](=O)[O-])c1 | 2.8%
67 | CN(CC(=O)Nc1ccc(F)cc1)CC(=O)Nc1ccc(Cl)c(S(=O)(=O)N2CCOCC2)c1 | -1%
68 | CCOC(=O)N1CCC(Nc2c(NCCCN3CCN(CC)CC3)c(=O)c2=O)CC1 | 8.9%
69 | S=C(NCCC1=CCCCC1)Nc1ccccc1 | -7%
70 | Cc1cccc(CS(=O)(=O)c2ncc(Cl)c(C(=O)Nc3ccc(F)cc3)n2)c1 | 57% (active)
71 | Nc1nc2c(ncn2[C@@H]2O[C@H](CNCc3ccc(OCCCN4CCOCC4)cc3)[C@@H](O)[C@H]2O)c(=O)[nH]1 | -4.2%
72 | CCCNC(=O)c1cc(C2CCCN(C(=O)c3ccc4c(c3)CCO4)C2)on1 (stereo not drawn) | -0.8%

Row | Compound | inhibition
73 | CCC(=O)Nc1c(S(=O)(=O)c2ccccc2)c2nc3ccccc3nc2n1Cc1ccccc1 | -4.6%
74 | CCCNC(=O)C1(C)CCCN(C(=O)c2oc3ccccc3c2C)C1 (stereo not drawn) | 6.5%
75 | CCN(CC)P(=O)(/C(Cl)=C\Nc1c(C)n(C)n(-c2ccccc2)c1=O)N(CC)CC | 9.1%
76 | CCN(CC)CCn1c(/N=C/c2cc(Br)ccc2O)nc2ccccc21 | 0.9%
77 | Cc1ccc(OCCCCc2c(C)n[nH]c2C)cc1 | -0.7%
78 | CC(C)CCNC(=O)c1cccnc1Sc1ccccc1 | -0.4%
79 | O=C(/C=C/Sc1ncn[nH]1)c1ccc(Cl)cc1 | 17.1%
80 | O=C(CSc1nc2cc3c(cc2c(=O)n1CCC1=CCCCC1)OCO3)NCc1ccco1 | 6.1%
81 | CSCCC(NC(=O)COc1ccccc1)C(=O)OCC(=O)c1cc2ccccc2o1 (stereo not drawn) | 37.7% (active)
82 | C=CCC1(C#N)C(=S)NC(C)=C(C(=O)OCC)C1c1ccccc1 (stereo not drawn) | -3.2%
83 | Cc1noc(C)c1CSCC(=O)N(CCC(C)C)c1c(N)n(Cc2ccccc2)c(=O)[nH]c1=O | 2.5%
84 | Cc1cc(F)ccc1NC(=S)NCCc1ccccc1 | -0.7%
85 | Cc1c(C(=O)NCCN(C)C)oc2ccc(S(=O)(=O)N3CCCC3)cc12 | 65.9% (active)
86 | O=[N+]([O-])/C=C/c1ccc2c(ccn2Cc2ccccc2)c1 | 73.1% (active)
87 | CCCCc1nc2ccccc2c(NC(=O)CN2CCN(C)CC2)c1CCC | 2.4%
88 | CC(=O)c1ccc(S(=O)(=O)N(C)CCCC(=O)N(C)Cc2ccccc2F)cc1 | 0.4%
89 | CCN(CC)CCCNC(=O)CCn1nc(-c2ccc(Cl)cc2)ccc1=O | 2.5%
90 | CC(=O)N1Cc2ccccc2CC1C(=O)O (stereo not drawn) | 8%
91 | CC(C)c1nc2sc3c(c2c(=O)n1N)CC(C)(C)OC3 | 2.4%
92 | COc1ccc(NC(=O)C2Cc3c(-c4ccc5c(c4)OCO5)ccnc3O2)cn1 (stereo not drawn) | -3.9%
93 | COc1ccc(-c2csc(Cc3nc(O)cs3)n2)cc1 | 66.9% (active)
